The supplement of paper PMC8728848
The entries come from a sample that favours the strongest signals as a whole.

Columns and labels:
Assay in all cases: glycan array binding signal (z-score within array); higher = stronger binding
Settings in all cases: glycan notation: IUPAC condensed, linker removed
Fuc(a1-2)Gal = target: Fuc(a1-2)Gal
Method in brief: (§1)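 From the Consortium for Functional Glycomics database, 3228 arrays were curated, keeping only those whose protein sequence was available. Binding is given as a within-array Z-score averaged across arrays sharing a protein sequence and across linkers. Negative Z-scores can be read as non-binding.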

[1] = target: Fuc(a1-2)Gal(b1-3)GlcNAc(b1-2)Man(a1-3)[Fuc(a1-2)Gal(b1-3)GlcNAc(b1-2)Man(a1-6)]Man(b1-4)GlcNAc(b1-4)GlcNAc
Method in brief: as §1

[2] = target: Fuc(a1-2)Gal(b1-3)[Fuc(a1-4)]GlcNAc(b1-2)Man(a1-3)[Fuc(a1-2)Gal(b1-3)[Fuc(a1-4)]GlcNAc(b1-2)Man(a1-6)]Man(b1-4)GlcNAc(b1-4)[Fuc(a1-6)]GlcNAc(b1-4)[Fuc(a1-6)]GlcNAc
Method in brief: as §1

[3] = target: Fuc(a1-2)Gal(b1-4)[Fuc(a1-3)]GlcNAc(b1-2)[Fuc(a1-2)Gal(b1-4)[Fuc(a1-3)]GlcNAc(b1-4)]Man(a1-3)[Fuc(a1-2)Gal(b1-4)[Fuc(a1-3)]GlcNAc(b1-2)Man(a1-6)]Man(b1-4)GlcNAc(b1-4)GlcNAc
Method in brief: as §1

[4] = target: Fuc(a1-2)Gal(b1-4)[Fuc(a1-3)]GlcNAc(b1-3)Gal(b1-4)[Fuc(a1-3)]GlcNAc(b1-3)Gal(b1-4)[Fuc(a1-3)]GlcNAc
Method in brief: as §1

Fuc(a1-2)Gal6S(b1-4)Glc = target: Fuc(a1-2)Gal6S(b1-4)Glc
Method in brief: as §1

[5] = target: Fuc(a1-2)[Gal(a1-3)]Gal(b1-3)GlcNAc(b1-2)Man(a1-3)[Fuc(a1-2)[Gal(a1-3)]Gal(b1-3)GlcNAc(b1-2)Man(a1-6)]Man(b1-4)GlcNAc(b1-4)[Fuc(a1-6)]GlcNAc
Method in brief: as §1

[6] = target: Fuc(a1-2)[Gal(a1-3)]Gal(b1-4)GlcNAc
Method in brief: as §1

[7] = target: Fuc(a1-2)[Gal(a1-3)]Gal(b1-4)GlcNAc(b1-2)Man
Method in brief: as §1

[8] = target: Fuc(a1-2)[GalNAc(a1-3)]Gal(b1-4)GlcNAc(b1-2)Man
Method in brief: as §1

[9] = target: Fuc(a1-2)[GalNAc(a1-3)]Gal(b1-4)GlcNAc(b1-3)GalNAc
Method in brief: as §1

[10] = target: Fuc(a1-3)[Gal(b1-4)]GlcNAc(b1-6)[Gal(b1-3)GlcNAc(b1-3)]Gal(b1-4)Glc
Method in brief: as §1

[11] = target: Fuc(a1-3)[Gal3S(b1-4)]GlcNAc
Method in brief: as §1

Gal(a1-4)Gal(b1-4)Glc = target: Gal(a1-4)Gal(b1-4)Glc
Method in brief: as §1

Gal(b1-3)GlcNAc = target: Gal(b1-3)GlcNAc
Method in brief: as §1

[12] = target: Gal(b1-3)GlcNAc(a1-6)Gal(b1-4)GlcNAc
Method in brief: as §1

[13] = target: Gal(b1-3)GlcNAc(b1-2)Man(a1-3)[Gal(b1-3)GlcNAc(b1-2)Man(a1-6)]Man(b1-4)GlcNAc(b1-4)GlcNAc
Method in brief: as §1

[14] = target: Gal(b1-3)GlcNAc(b1-2)Man(a1-3)[Gal(b1-3)GlcNAc(b1-2)Man(a1-6)]Man(b1-4)GlcNAc(b1-4)[Fuc(a1-6)]GlcNAc
Method in brief: as §1

[15] = target: Gal(b1-3)GlcNAc(b1-3)Gal(b1-3)GlcNAc
Method in brief: as §1

[16] = target: Gal(b1-3)GlcNAc(b1-3)Gal(b1-4)GlcNAc
Method in brief: as §1

[17] = target: Gal(b1-3)GlcNAc(b1-3)Gal(b1-4)GlcNAc(b1-2)[Gal(b1-3)GlcNAc(b1-3)Gal(b1-4)GlcNAc(b1-6)]Man(a1-6)[Gal(b1-3)GlcNAc(b1-3)Gal(b1-4)GlcNAc(b1-2)Man(a1-3)]Man(b1-4)GlcNAc(b1-4)[Fuc(a1-6)]GlcNAc
Method in brief: as §1

[18] = target: Gal(b1-3)GlcNAc(b1-3)Gal(b1-4)GlcNAc(b1-3)Gal(b1-4)GlcNAc(b1-2)[Gal(b1-3)GlcNAc(b1-3)Gal(b1-4)GlcNAc(b1-3)Gal(b1-4)GlcNAc(b1-6)]Man(a1-6)[Gal(b1-3)GlcNAc(b1-3)Gal(b1-4)GlcNAc(b1-3)Gal(b1-4)GlcNAc(b1-2)Man(a1-3)]Man(b1-4)GlcNAc(b1-4)[Fuc(a1-6)]GlcNAc
Method in brief: as §1

[19] = target: Gal(b1-3)[Fuc(a1-4)]GlcNAc(b1-3)Gal(b1-4)[Fuc(a1-3)]GlcNAc
Method in brief: as §1

[20] = target: Gal(b1-3)[Neu5Ac(b2-6)]GalNAc
Method in brief: as §1

[21] = target: Gal(b1-4)GlcNAc(b1-3)Gal(b1-4)GlcNAc
Method in brief: as §1

[22] = target: Gal(b1-4)GlcNAc(b1-3)Gal(b1-4)GlcNAc(b1-2)Man(a1-3)[Gal(b1-4)GlcNAc(b1-3)Gal(b1-4)GlcNAc(b1-2)Man(a1-6)]Man(b1-4)GlcNAc(b1-4)[Fuc(a1-6)]GlcNAc
Method in brief: as §1

[23] = target: Gal(b1-4)GlcNAc(b1-3)Gal(b1-4)GlcNAc(b1-3)Gal(b1-4)GlcNAc(b1-3)Gal(b1-4)GlcNAc(b1-2)Man(a1-3)[Gal(b1-4)GlcNAc(b1-3)Gal(b1-4)GlcNAc(b1-3)Gal(b1-4)GlcNAc(b1-3)Gal(b1-4)GlcNAc(b1-2)Man(a1-6)]Man(b1-4)GlcNAc(b1-4)GlcNAc
Method in brief: as §1

[24] = target: Gal(b1-4)GlcNAc(b1-3)Gal(b1-4)GlcNAc(b1-3)Gal(b1-4)GlcNAc(b1-3)Gal(b1-4)GlcNAc(b1-2)Man(a1-3)[Gal(b1-4)GlcNAc(b1-3)Gal(b1-4)GlcNAc(b1-3)Gal(b1-4)GlcNAc(b1-3)Gal(b1-4)GlcNAc(b1-2)Man(a1-6)]Man(b1-4)GlcNAc(b1-4)[Fuc(a1-6)]GlcNAc
Method in brief: as §1

[25] = target: Gal(b1-4)GlcNAc(b1-3)Gal(b1-4)GlcNAc(b1-3)Gal(b1-4)GlcNAc(b1-3)Gal(b1-4)GlcNAc(b1-2)[Gal(b1-4)GlcNAc(b1-3)Gal(b1-4)GlcNAc(b1-3)Gal(b1-4)GlcNAc(b1-3)Gal(b1-4)GlcNAc(b1-6)]Man(a1-6)[Gal(b1-4)GlcNAc(b1-3)Gal(b1-4)GlcNAc(b1-3)Gal(b1-4)GlcNAc(b1-3)Gal(b1-4)GlcNAc(b1-2)Man(a1-3)]Man(b1-4)GlcNAc(b1-4)[Fuc(a1-6)]GlcNAc
Method in brief: as §1

[26] = target: Gal(b1-4)GlcNAc(b1-3)Gal(b1-4)GlcNAc(b1-3)Gal(b1-4)GlcNAc(b1-3)Gal(b1-4)GlcNAc(b1-3)Gal(b1-4)GlcNAc(b1-2)[Gal(b1-4)GlcNAc(b1-3)Gal(b1-4)GlcNAc(b1-3)Gal(b1-4)GlcNAc(b1-3)Gal(b1-4)GlcNAc(b1-3)Gal(b1-4)GlcNAc(b1-6)]Man(a1-6)[Gal(b1-4)GlcNAc(b1-3)Gal(b1-4)GlcNAc(b1-3)Gal(b1-4)GlcNAc(b1-3)Gal(b1-4)GlcNAc(b1-3)Gal(b1-4)GlcNAc(b1-2)Man(a1-3)]Man(b1-4)GlcNAc(b1-4)[Fuc(a1-6)]GlcNAc
Method in brief: as §1

Gal(b1-4)GlcNAc6P = target: Gal(b1-4)GlcNAc6P
Method in brief: as §1

Gal6S(b1-4)GlcNAc6S = target: Gal6S(b1-4)GlcNAc6S
Method in brief: as §1

Glc(b1-6)Glc = target: Glc(b1-6)Glc
Method in brief: as §1

[27] = target: GlcA3S(b1-3)Gal(b1-4)GlcNAc(b1-2)Man
Method in brief: as §1

[28] = target: GlcNAc(a1-4)Gal(b1-4)GlcNAc(b1-3)Gal(b1-4)GlcNAc(b1-3)Gal(b1-4)GlcNAc
Method in brief: as §1

[29] = target: GlcNAc(b1-3)Gal(b1-4)GlcNAc
Method in brief: as §1

[30] = target: GlcNAc(b1-4)Gal(b1-4)GlcNAc
Method in brief: as §1

Kdn(a2-6)Gal(b1-4)GlcNAc = target: Kdn(a2-6)Gal(b1-4)GlcNAc
Method in brief: as §1

[31] = target: Man(a1-2)Man(a1-2)Man(a1-3)Man
Method in brief: as §1

[32] = target: Neu5Ac(a2-3)Gal(b1-3)GlcNAc(b1-3)Gal(b1-4)GlcNAc
Method in brief: as §1

[33] = target: Neu5Ac(a2-3)Gal(b1-4)GlcNAc
Method in brief: as §1

[34] = target: Neu5Ac(a2-3)Gal(b1-4)[Fuc(a1-3)]GlcNAc(b1-6)[Gal(b1-3)]GalNAc
Method in brief: as §1

Neu5Ac(a2-6)GalNAc = target: Neu5Ac(a2-6)GalNAc
Method in brief: as §1

Neu5Ac(a2-8)Neu5Ac = target: Neu5Ac(a2-8)Neu5Ac
Method in brief: as §1

[35] = target: Neu5Ac(a2-8)Neu5Ac(a2-8)Neu5Ac
Method in brief: as §1

Neu5Ac(b2-6)GalNAc = target: Neu5Ac(b2-6)GalNAc
Method in brief: as §1

[36] = target: Neu5Gc(a2-3)Gal(b1-3)[Fuc(a1-4)]GlcNAc
Method in brief: as §1

[37] = target: Neu5Gc(a2-8)Neu5Ac(a2-3)Gal(b1-4)GlcNAc
Method in brief: as §1

B1: SGC, Q9M345 (protein)
chain: QNLNFTYNGFHPPLTDISLQGLATVTPNGLLKLTNTSVQKTGHAFCTERIRFKDSQNGNVSSFSTTFVFAIHSQIPTLSGHGIAFVVAPTLGLPFALPSQYIGLFNISNNGNDTNHIFAVEFDTIQSSEFGDPNDNHVGIDLNGLRSANYSTAGYRDDHDKFQNLSLISRKRIQVWIDYDNRSHRIDVTVAPFDSDKPRKPLVSYVRDLSSILLEDMYVGFSSATGSVLSEHFLVGWSFRLNGEAPMLSLSKLPKLPRFEPRRIS
Fuc(a1-2)Gal
  glycan array binding signal (z-score): -0.354
[1]
  glycan array binding signal (z-score): 3.64
[2]
  glycan array binding signal (z-score): -0.292
[3]
  glycan array binding signal (z-score): -0.12
[4]
  glycan array binding signal (z-score): -0.332
Fuc(a1-2)Gal6S(b1-4)Glc
  glycan array binding signal (z-score): -0.377
[5]
  glycan array binding signal (z-score): -0.4
[6]
  glycan array binding signal (z-score): -0.374
[7]
  glycan array binding signal (z-score): -0.352
[8]
  glycan array binding signal (z-score): -0.4
[9]
  glycan array binding signal (z-score): -0.344
[10]
  glycan array binding signal (z-score): -0.291
[11]
  glycan array binding signal (z-score): -0.299
Gal(a1-4)Gal(b1-4)Glc
  glycan array binding signal (z-score): -0.292
Gal(b1-3)GlcNAc
  glycan array binding signal (z-score): -0.208
[12]
  glycan array binding signal (z-score): 0.154
[13]
  glycan array binding signal (z-score): 3.77
[14]
  glycan array binding signal (z-score): 6.74
[15]
  glycan array binding signal (z-score): 0.723
[16]
  glycan array binding signal (z-score): -0.434
[17]
  glycan array binding signal (z-score): 5.28
[18]
  glycan array binding signal (z-score): 4.72
[19]
  glycan array binding signal (z-score): -0.357
[20]
  glycan array binding signal (z-score): -0.305
[21]
  glycan array binding signal (z-score): -0.296
[22]
  glycan array binding signal (z-score): 4.81
[23]
  glycan array binding signal (z-score): 4.57
[24]
  glycan array binding signal (z-score): 5.27
[25]
  glycan array binding signal (z-score): 8.45
[26]
  glycan array binding signal (z-score): 5.39
Gal(b1-4)GlcNAc6P
  glycan array binding signal (z-score): -0.448
Gal6S(b1-4)GlcNAc6S
  glycan array binding signal (z-score): 0.254
Glc(b1-6)Glc
  glycan array binding signal (z-score): -0.344
[27]
  glycan array binding signal (z-score): -0.501
[28]
  glycan array binding signal (z-score): -0.351
[29]
  glycan array binding signal (z-score): -0.367
[30]
  glycan array binding signal (z-score): -0.349
Kdn(a2-6)Gal(b1-4)GlcNAc
  glycan array binding signal (z-score): -0.393
[31]
  glycan array binding signal (z-score): -0.36
[32]
  glycan array binding signal (z-score): -0.413
[33]
  glycan array binding signal (z-score): -0.311
[34]
  glycan array binding signal (z-score): 8.35
Neu5Ac(a2-6)GalNAc
  glycan array binding signal (z-score): -0.34
Neu5Ac(a2-8)Neu5Ac
  glycan array binding signal (z-score): -0.356
[35]
  glycan array binding signal (z-score): -0.347
Neu5Ac(b2-6)GalNAc
  glycan array binding signal (z-score): -0.286
[36]
  glycan array binding signal (z-score): -0.349
[37]
  glycan array binding signal (z-score): -0.365
